Measured values taken from PubChem BioAssay AID1345082 (National Center for Advancing Translational Sciences (NCATS), 2018).
About 4,000 (4.3%) of roughly 94,000 compounds were called active. Roughly 29% stayed inconclusive and do not appear here. The full list was thinned out, with actives kept by preference. Unmarked numbers belong to inactive results. The call rests on the fitted dose curve; in most records, active means well fitted inhibition curve with a large enough effect; inconclusive means small, poorly fitted or top-dose-only effect; inactive means no such curve, though single readings can be large or run the other way.

Assay: Cytotoxic Profiling in NIH 3T3 Cell Line of Diverse Libraries Using Quantitative High-Throughput Screening; further: nearly all actives have a fitted effect of over 55% in size
Conditions: NIH 3T3 viability, CellTiter-Glo ATP luminescence, 48-72 h; series mostly up to 96.7 µM; activity change, negative = cytotoxicity: at the top concentration
Outline: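 Luminescent ATP readout (CellTiter-Glo, 10 min RT) after 48 or 72 hr compound exposure of NIH 3T3 cells seeded at 400 cells/well in 1536-well format; quantitative HTS.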
On the % scale 0 is the no-effect control and ±100 the full control effect; potency means the concentration at half of the fitted maximal effect.

SMILES	Potency	activity change, negative = cytotoxicity	outcome
O=S(=O)(NCC1CNCCOC1)c1ccc(F)c(F)c1F (centres undefined)	–	2.03%	–
CN1CCC(NC(=O)C2CCCN(S(=O)(=O)c3ccccc3)CCC(=O)NCC2)CC1 (centres undefined)	–	-2.66%	–
Cn1cc(CN2CCOC[C@H](Oc3ccc(S(C)(=O)=O)cc3)C2)c2ccccc21	28.2 µM (active)	–	–
COc1ccc(-c2cc(N3CCN(C(=O)c4ccncc4)CC3)n[nH]2)cc1	–	-17.1%	–
CC(C)(C)c1ccc(C(=O)N2C[C@@H](CO)[C@H](c3ccccn3)C2)cc1	–	-21%	–
Cc1noc(C)c1S(=O)(=O)NCC1Cn2cccc2C(=O)N1C (centres undefined)	–	-8.04%	–
COc1cccc(-c2cc(C(=O)Nc3cccc(Cl)c3)c3cnn(C)c3n2)c1	–	-13.5%	–
CC(=O)N1CCC2(CC1)CN(C(=O)Cc1cccc(Cl)c1)CCO2	–	3.86%	–
Cc1cccc(-c2nc3ccc(C(=O)N4CCCCC4)cc3o2)n1	10 µM (active)	–	–
Cc1cc(C)c(-c2nc3ncccc3[nH]2)[nH]1	–	-16.4% [at 174 µM]	–
CCN(C1CCOCC1)C1CN(C(=O)C2CC2)C1	–	-3.57%	–
O=c1[nH]c(C2CCCN(Cc3ccccn3)C2)nn1-c1ccc(Cl)cc1 (centres undefined)	3.16 µM (active)	–	–
COc1ccc(-c2cc(-c3cnc4[nH]ccc4c3)cn3cncc23)cn1	39.8 µM (active)	–	–
Cc1ncnc(N2CCC(Oc3ccc4ccccc4c3)(C(=O)O)CC2)c1C	–	-17.2%	–
CC(=O)N1CCCN(C(=O)C2CCCCN2Cc2ccc(-c3ccsc3)cc2)CC1 (centres undefined)	–	–	inactive
CC(C)C(=O)N1CCC(OC2CCN(Cc3ccccc3)CC2)CC1	–	-29.4%	–
Cc1nc(C(=O)N2CC[C@H](N3CCN(C)CC3)[C@H](CCCO)C2)cs1	–	-11.8%	–
COc1ccc(-n2nc(-c3ccccc3)n(CC(=O)N(C)CC(C)C)c2=O)cc1	79.4 µM (active)	–	–
O=C1NCc2ccccc2CC12CCN(CC1CCCCC1)C2 (centres undefined)	–	-13.4%	–
CC(CO)Nc1ncnc2c1CN(C1CCCNCC1)C(=O)CN2C (centres undefined)	–	-0.856%	–
CN1C[C@@H]2CC[C@H](C1)N(Cc1cccc(OCCN3CCOCC3)c1)C2	–	3.93%	–
CC(=O)Nc1ccc(C2(C(=O)NCCCN3CCOCC3)CCCCC2)cc1	–	0.268%	–
c1cncc(-c2noc(C3CCCN(Cc4cc5n(n4)CCNC5)C3)n2)c1 (centres undefined)	–	1.2%	–
CC(C)c1ccc([S+](=O)([O-])N2CCN(c3cccc(CN(C)[S+](C)(=O)[O-])c3F)CC2)cc1	35.5 µM (active)	–	–

SMILES	Potency	activity change, negative = cytotoxicity	outcome
COCCNC(=O)C1CCCN(Cc2cccc(-c3cccs3)c2)C1 (centres undefined)	–	-26.2%	–
Cn1ncc2c(C(=O)NCc3cccnc3)cc(C(C)(C)C)nc21	44.7 µM (active)	–	–
COc1ccc(CCNC(=O)c2nnn3cc(-c4ccccc4)[nH]c(=O)c23)cc1OC	–	-24.9%	–
CCOC(=O)N1CCC(=O)N(Cc2ccccc2)Cc2cc(OC)ccc21	–	-26.4%	–
O=C(NCCc1ccccc1)c1ccc2nnc(-c3cccc(C(F)(F)F)c3)n2c1	39.8 µM (active)	–	–
COc1cccc(CCC(=O)N2C[C@@H](Oc3ccccc3)C[C@@H]2C(=O)N2CCOCC2)c1	–	-15.4%	–
CC(C)C(=O)N1CCOc2ccc(CN3CCc4ccccc4C3)cc2C1	–	-17.2%	–
CC(C)CCNC(=O)c1cnc2c(c1)N(Cc1ccccc1)CCC2	79.4 µM (active)	–	–
COC[C@H]1NC(=O)CC[C@H]1C(=O)NCc1cccc(C(F)(F)F)c1	–	-13.8%	–
CCc1noc(-c2cccn3c(CNC(=O)C(CC)c4ccccc4)nnc23)n1 (centres undefined)	–	-7.72%	–
CCOc1ccccc1NC(=O)Cn1c(N2CCOCC2)nc(CC)cc1=O	–	-21.6%	–
CCc1cc(N2CCN(CC3(O)CCCNC3)CC2)ncn1 (centres undefined)	–	1.73%	–
O=c1[nH]c(C2CCCN([S+](=O)([O-])c3cccc(C(F)(F)F)c3)C2)nn1-c1ccc(F)cc1 (centres undefined)	–	-13.8%	–
Fc1ccc(CN2CCOC[C@H]2c2ncc(-c3cccnc3)[nH]2)cc1	–	-7.62% [at 174 µM]	–
CNc1nc(C(=O)NCc2ccc3[nH]c(-c4ccc(F)cc4)c(C)c3c2)cs1	50.1 µM (active)	–	–
O=C(c1ccccc1F)N1CCCC2(C1)C(=NC1CCCCC1)NC(=O)N2c1cc(F)cc(F)c1 (centres undefined)	–	4.34%	–
CNC(=O)[C@@H]1[C@H]2CN(C3CCCCCC3)CCN2C[C@H]1c1ccccc1	–	-42.5%	–
O=C(NCCCc1ccccc1)C1CCc2nnc(-c3cccc(C(F)(F)F)c3)n21 (centres undefined)	–	-28.9%	–
O=C(CN1CCC2(CC1)NC(=O)CC2C(=O)O)NCCc1ccc(F)cc1 (centres undefined)	–	-10.7%	–
c1cncc(-c2cnc([C@@H]3COCCN3Cc3cnc4ccccc4c3)[nH]2)c1	–	-1.17% [at 174 µM]	–
O=C(Cn1nc2c(cc1=O)CCCC2)NC1CCCc2c1[nH]c1c(Cl)cccc21 (centres undefined)	–	-11.9%	–
CC(C)(C)C(=O)N1CCCC1C(=O)N1CCC(N2Cc3ccccc3C2=O)CC1 (centres undefined)	–	-10.6%	–
O=C(Nc1cccc(Cl)c1)[C@@H]1C[C@H](c2ccc(F)cc2)N([S+](=O)([O-])C2CC2)C1	79.4 µM (active)	–	–
O=C(NCCc1noc(C2CCCC2)n1)c1cc(F)c(F)cc1Cl	–	-30.7%	–

SMILES	Potency	activity change, negative = cytotoxicity	outcome
O=C(NCCc1ccccn1)c1ccc2c(c1)OCCN(c1ccccc1)C2	–	-16.9% [at 138 µM]	–
CC(C)(C)CC(=O)Nc1ccc2c(N3CCOCC3)ncnc2c1	–	-17.4%	–
CC1(C(=O)NCC2CCCO2)CCCc2cnc(Nc3ccccc3)nc21 (centres undefined)	–	-4.02% [at 138 µM]	–
C[C@@H]1CN(C(=O)CNS(=O)(=O)c2cccs2)C[C@@]1(O)C1CC1	–	2.19%	–
COc1ccc(-c2cc(-c3cccc4[nH]ncc34)cn3cncc23)cn1	14.1 µM (active)	–	–
COCCNc1ncnc2c1CN(C1CCCNCC1)C(=O)CN2C (centres undefined)	–	-32%	–
COCc1cc(C[C@@H]2CC[C@H](O)[C@@H](CN(C)C)O2)no1	–	–	inactive [at 174 µM]
COCc1cc(=O)n(CC(=O)NCc2ccc(C)cc2)c(N2CCOCC2)n1	–	1.74%	–
Cc1nn(-c2ccc(C(C)(C)C)cc2)c(C)c1[C@@H]1C=C[C@@H](NC(=O)c2ccco2)C1	35.5 µM (active)	–	–
N[C@H]1CCN2C(=O)c3cc(-c4ccc(F)cc4F)ccc3NC(=O)[C@H]12	112 µM (active)	–	–
CCCCC(=O)N1CCC(OC2CCN(S(C)(=O)=O)CC2)CC1	–	-18.1%	–
CC(=O)c1cccc(NC(=O)Cn2c(-c3ccc(Cl)cc3)nc(C)cc2=O)c1	–	-23.6%	–
O=C1CCN(C(=O)Cc2c[nH]c3ccccc23)CCCCCCN1	–	-13%	–
O=C(NCc1ccccc1)c1ccc2nnc(C3CC3)n2c1	–	-24.4% [at 138 µM]	–
Cn1c(=O)[nH]cc(CC(=O)N2CCCC(c3cccc(C(=O)O)c3)C2)c1=O (centres undefined)	–	3.69%	–
O=C1NC(=NC2CCCCC2)C2(CCCN([S+](=O)([O-])c3ccccc3)C2)N1c1cc(F)cc(F)c1 (centres undefined)	–	-18.3%	–
O=[S+]([O-])(c1cccs1)N1CCN(c2nccc(Nc3ccccc3F)n2)CC1	25.1 µM (active)	–	–
O=C(Nc1ccccc1)O[C@@H]1CO[C@H]2[C@@H]1OC[C@@H]2NS(=O)(=O)c1cccc2cccnc12	–	-22.1%	–
COc1ccccc1-n1c(=O)c(C(=O)N2CCN([S+](C)(=O)[O-])CC2)nc2cccnc21	–	-11.7%	–
CCNC(=O)N[C@H]1CC[C@]2(C)CC[C@@H]([C@H](C)C(=O)NCc3ccco3)[C@H](O)[C@H]2[C@@H]1C	–	-6.06% [at 174 µM]	–
COc1ccccc1-c1cc(-c2cn[nH]c2)c2cncn2c1	50.1 µM (active)	–	–
CCOc1ccc(NC(=O)Cn2c(N3CCOCC3)nc(COC)cc2=O)cc1	–	-25%	–
CN(C)c1cccc(-c2ncc3c(n2)OCCN(Cc2ccc(F)cc2F)C3=O)c1	–	-22.8% [at 138 µM]	–
CN(C)S(=O)(=O)N1CCCOCCNC(=O)[C@@H]2CCC[C@@H]21	–	-8.75%	–

SMILES	Potency	activity change, negative = cytotoxicity	outcome
COc1ccc(CNC(=O)CC[C@H]2CNC(=O)[C@@H]3[C@@H](CCN3C3CCOCC3)N2C)cc1	–	1.52%	–
CC(NC(=O)c1ccc(CN2C(=O)NC3(CCOCC3)C2=O)cc1)c1ccccc1 (centres undefined)	–	-3.56%	–
O=C(NC1CCCc2c1[nH]c1ccc(F)cc21)c1ccccn1 (centres undefined)	–	-11.4%	–
COc1ccccc1N1CCN(C(=O)C[C@@H]2C[C@@H](C(C)C)[C@H](CO)C=C2C)CC1	100 µM (active)	–	–
CC(C)(C)OCC1CN(Cc2cccs2)C(=O)c2cccnc2O1 (centres undefined)	–	-23.4%	–
CN(c1ccccc1)c1cc(=O)c2ccnc(-c3ccc(CO)cc3)c2o1	8.91 µM (active)	–	–
CCCCOC(=O)N1CC(=O)N(Cc2ccco2)CC(O)C1 (centres undefined)	–	-33.4%	–
CN(CCO)CC1(O)CCCN(Cc2ccccc2F)C1=O (centres undefined)	–	-10.2%	–
O=C(NCc1ccc(F)c(F)c1)c1ccc2nnc(-c3cccnc3)n2c1	–	-18.6%	–
COc1ccc(CN2CCN3C(=O)N(c4ccccc4)C[C@H]3C2)cn1	–	-29.7% [at 174 µM]	–
COc1ccc(-c2[nH]nc3ncc(C(=O)Nc4ccccc4)nc23)c(C)c1	28.2 µM (active)	–	–
COC(=O)C1CCN(C(=O)CC[C@H]2CNC(=O)[C@@H]3[C@@H](CCN3Cc3cccs3)N2C)CC1	–	-16%	–
O=C(CN1CCCC1=O)NCC1Cn2cccc2C(=O)N1Cc1ccccc1 (centres undefined)	–	-0.873%	–
CN(C)c1ccc(CN2CCOC[C@H]2c2ncc(-c3cccc(F)c3)[nH]2)cc1	–	-27.2% [at 138 µM]	–
O=C(c1cccs1)N1CCOCC2(CN(Cc3cc(F)cc(F)c3)C2)C1	–	-19.7% [at 138 µM]	–
COc1ccc(-c2cc(N3CCCN(C(=O)c4ccc(C)cc4)CC3)n[nH]2)cc1	–	-21.8%	–
CC(C)NC(=O)C1(CCO)CC12CCOCC2 (centres undefined)	–	-1.11%	–
CC1(C)[C@H](Cc2cc(CCO)on2)C[C@@H]1NCC1CC1	–	-0.442% [at 230 µM]	–
COc1ccccc1CN1CC[C@@H](CO)N(C)c2ncccc2C1	35.5 µM (active)	–	–
O=C(NCC(F)F)[C@@H]1CCCN1c1nccc(Nc2ccccc2Cl)n1	–	-20.9%	–
COc1ccc(CN2CCC3(CC2)OCCN(Cc2ccccc2F)C3=O)cc1O	–	-17.7% [at 138 µM]	–
CC(C)c1ccc(CN2CCc3nc(N(C)C)[nH]c(=O)c3CC2)cc1	–	-28.1%	–
